Screens: PubChem BioAssay, several laboratories
Shown are actives, neighbours in structure and some others; about 4.8% of the full set was active somewhere.
hcDAF-12 act: H. contortus DAF-12 activation, primary screen; HEK293 hcDAF-12 lit1-tk-luc reporter, luminescence; 0% DMSO, 100% Δ7-dafachronic acid; activation, % at 6.8 µM; 370,000 compounds, 1.4% hits; AID 652067;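 active means activation above the mean of all tested compounds plus 3 SD, cut at about 5.5% in these data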;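 further: 100% = response to 3 µM Δ7-dafachronic acid high control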
DAX1 inh-1: DAX1 (NR0B1) inhibition, primary screen | HEK293T StAR-luciferase reporter, SF-1/DAX-1 repression relief | inhibition, % at 6.8 µM | 370,000 compounds, 1.1% hits;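 active means inhibition above the mean over all tested compounds plus 3 SD, cut at about 3.6% in these data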;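 further: 0% = DAX-1 cells with DMSO and 100% = cells lacking DAX-1 with DMSO; higher inhibition means more luminescence from relief of DAX-1 repression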
NR1D1 modulator: Rev-erb alpha (human) modulation; P20393; Rev-erbα–FITC-DNA binding, fluorescence polarization, 90 min; activity, % at 10 µM; 370,000 compounds, 0.79% hits;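 active means activity above about 14%, limit read from the data; passing the limit was not always enough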;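 further: 0% = DMSO wells with 35 nM protein and 100% = DMSO wells with 750 nM protein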
hgDAF-12 ag: hgDAF-12 agonism, primary luciferase screen | HEK293 GAL4-hgDAF12 UAS-luciferase reporter, agonist luminescence; normalized to butyrate control | activation, % at 6.8 µM | 370,000 compounds, 1.8% hits | AID 687014;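 active means activation above a cutoff set at the mean of all screened compounds plus 3 SD, cut at about 10% in these data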;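 further: 0% = DMSO wells and 100% = sodium butyrate wells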
DAX1 inh-2: inhibits human nuclear receptor DAX1 | P51843 | HEK293 Gal4-DAX1 luciferase reporter, luminescence | inhibition, % at 6.75 µM | 340,000 compounds, 0.99% hits | AID 504766;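 active means inhibition above the mean over all tested compounds plus 3 SD, cut at about 4.2% in these data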;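 further: 0% = DAX1-transfected cells with DMSO and 100% = empty-vector control cells with DMSO; inhibition shows as a rise in luminescence from relieved DAX1 repression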
Target sequence (P51843 207-470 limits assumed): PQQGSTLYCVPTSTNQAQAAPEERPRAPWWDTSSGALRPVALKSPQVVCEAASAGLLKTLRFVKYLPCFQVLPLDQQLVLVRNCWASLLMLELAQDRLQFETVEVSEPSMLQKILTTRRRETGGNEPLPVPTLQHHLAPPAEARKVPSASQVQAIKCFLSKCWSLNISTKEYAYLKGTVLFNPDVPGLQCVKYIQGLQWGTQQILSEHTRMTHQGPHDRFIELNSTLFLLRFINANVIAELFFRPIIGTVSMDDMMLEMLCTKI
ssDAF12 agonist: activators of S. stercoralis DAF-12 nuclear receptor. HEK293 ssDAF-12/GRIP1 lit1-tk-luc reporter, luminescence; % of 3 µM dafachronic acid response. activation, % at 6.8 µM. 370,000 compounds, 1% hits;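 active means activation above the mean over all tested compounds plus 3 SD, cut at about 0.9% in these data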;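 further: 0% = DMSO-only wells and 100% = 3 µM delta7-dafachronic acid wells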
The depositor's hits bear a star; . = no result shown.

SMILES | hcDAF-12 act | DAX1 inh-1 | NR1D1 modulator | hgDAF-12 ag | DAX1 inh-2 | ssDAF12 agonist
O=C1CSC(c2cccnc2)N1CC1CC1 (stereo unspecified) | 0.2 | -0.6 | -0.6 | 1.4 | 4.8* | -0.2
COC(=O)[C@]12C[C@H](CC(=O)N3CCN(C(=O)C4CC4)CC3)C(=O)N(Cc3ccc(Cl)cc3Cl)C1=C[C@H](C(C)C)O[C@@H]2C1CC1 | -2.5 | -1.7 | 2.0 | -0.6 | . | -1.6
CCOC(=O)Nc1ccc2c(c1)N(C(=O)CCN(C)C)c1ccccc1CC2 | -2.5 | -0.3 | 8.2 | -1.0 | 0.2 | -0.5
COc1ccc(S[C@]2(C(=O)NCC(C)C)CC(=O)N[C@@H]2c2ccc(OC)cc2)cc1 | 0.5 | 0.1 | -11.1 | 0.0 | . | -1.4
COn1c(-c2ccccc2)nc2ccc(Cl)cc21 | 1.4 | 0.3 | 3.7 | 12.3* | 0.8 | 0.7
CCN(CC)c1ccc(C(=S)NCc2ccccc2)cc1 | -2.4 | 0.4 | 2.9 | -1.6 | 7.3* | -1.4
CN(CCCN1CCOCC1)C(=O)c1cc(COc2ccc(F)cc2F)on1 | -0.1 | 0.1 | 4.1 | -1.5 | 0.9 | -0.5
O=C1c2ccccc2N[C@@H]2C=CC[C@@H]2N1O | 0.2 | 0.9 | -2.2 | 0.6 | -0.3 | -1.6
O=C(/C=C/c1ccc2c(c1)OCO2)c1ccc[nH]1 | 3.5 | 2.5 | -0.9 | 10.8* | 2.9 | 0.3
CCOc1[nH]n(-c2ccccc2)c(=O)c1C=Nc1ccccc1 | -1.5 | -0.6 | -3.6 | 2.9 | 0.8 | -1.3
COc1cccc(/C=C/C(=O)c2ccc[nH]2)c1 | 3.2 | 1.3 | 1.7 | 6.2 | 2.0 | 1.2*
COc1ccc(NC(=O)C/C(C)=N/NC(=O)c2ccccn2)c(OC)c1 | 4.5 | 2.8 | 3.3 | 12.0* | 0.9 | -0.2
CCS(=O)(=O)N1CCc2nc(-c3ccccc3)sc2C1 | 3.2 | 1.6 | 1.5 | 11.7* | 4.9* | 0.2
C[C@@H]1CN([C@@H](C)CO)C(=O)CCCn2cc(nn2)CO[C@H]1CN(C)C(=O)Cc1ccccc1 | 0.3 | 0.4 | -1.3 | -1.1 | . | -0.6
Cc1ccc2nc(-c3ccc(NC(=S)NC(=O)C(C)C)cc3)sc2c1 | 3.7 | 2.4 | 6.0 | 4.8 | 1.8 | 0.0
CCOC(=O)/C(C#N)=C\c1cc(C)n(-c2ccccc2)c1C | -0.1 | -0.7 | 0.6 | -4.0 | 5.3* | -1.8
COC(=O)c1cc(COc2ccc3c4c(c(=O)oc3c2)CCCC4)c(C)o1 | -0.5 | -0.1 | 6.2 | 2.7 | 1.1 | -1.1
COc1ccc2nc(/N=C\N(C)C)sc2c1 | 3.5 | 0.5 | 1.9 | 3.4 | 1.1 | -0.3
COCc1[nH]nc2c1C(c1ccc3c(c1)OCO3)N(Cc1ccccc1)C2=O (stereo unspecified) | -1.5 | -0.2 | 2.8 | -0.1 | . | -0.9
C[C@@H]1O[C@@H](n2c3ccc(Cl)cc3c3ccc4c5cc(Cl)ccc5[nH]c4c32)[C@H](O)[C@H](O)[C@H]1O | 1.3 | 0.0 | 9.8 | 0.6 | . | -1.5
O=S(=O)(c1ccc(NC(=S)Nc2ccc3c(c2)OCO3)cc1)N1CCOCC1 | -0.7 | 0.2 | 4.0 | 3.5 | -0.1 | -0.3
Cc1ccc2cc(C#N)c(SCC(=O)N3CCCC3)nc2c1 | -0.6 | 0.6 | -2.3 | 4.0 | -0.3 | -1.4
CCC(CC)c1nnc(NC(=O)c2cc(-c3ccccc3)nc3ccccc23)s1 | -0.8 | 0.5 | 2.9 | 1.1 | -0.5 | -1.5
Cc1ccc(C2=NN=C(NC(=O)C(F)(F)F)SC2)cc1 | 4.3 | 0.9 | 3.5 | 12.2* | 0.1 | 2.3*
Cn1c(-c2ccccc2)cc(=O)n1-c1ccccc1 | 1.8 | 1.0 | 4.7 | -1.6 | 0.8 | -0.3
SMILES | hcDAF-12 act | DAX1 inh-1 | NR1D1 modulator | hgDAF-12 ag | DAX1 inh-2 | ssDAF12 agonist
COc1cccc(NC(=O)C2CC2)c1 | 0.1 | 0.2 | -1.3 | 0.6 | 2.0 | -1.2
Cc1[nH]c2ccccc2c1/C=N/Nc1ccccc1[N+](=O)[O-] | 5.0 | 0.1 | -5.4 | 3.6 | -0.4 | 0.9*
CC1=C(C(=O)OC(C)C)C(c2c[nH]c3ccccc23)n2ncnc2N1 (stereo unspecified) | 5.7* | -0.1 | 5.7 | -0.8 | 0.9 | 0.7
CC(C)CN1C(=O)[C@]2(CC(=O)N(C)C2c2ccccc2)c2cc(-n3cc(CO)nn3)ccc21 (stereo partly specified) | -0.1 | 1.5 | -5.9 | -2.8 | . | -0.1
CCCCOC(=O)Nc1ccc(C(N)=O)cc1 | 0.3 | 0.9 | 2.1 | 9.4 | 4.3* | -0.5
O=C(Nc1cccc(Cl)c1)Nc1nc(-c2ccccc2)cs1 | -1.4 | -0.1 | 0.0 | 4.3 | -0.8 | -1.0
NCCCC(O)(P(=O)(O)O)P(=O)(O)O | . | . | 2.2 | . | . | .
COc1ccc(C(=O)NCC2CCN(C(=O)C(=O)c3cc4ccccc4o3)CC2)cc1 | -0.2 | 0.5 | 5.6 | 1.1 | . | -0.3
O=C(/C=C/Nc1ccccc1)c1ccccc1 | 6.5* | 3.8* | 0.5 | 11.1* | 2.5 | 0.7
Cc1ccc(-n2c(SCc3nc4ccccc4[nH]3)nnc2-c2ccccn2)cc1 | -2.5 | -0.3 | 6.0 | -0.9 | . | -1.1
O=C(N[C@@H](Cc1cccnc1)C(=O)N1CCC[C@H]1C(=O)NCCc1ccccc1Cl)c1ccccc1 | -1.3 | 0.0 | 1.5 | -1.1 | . | -1.3
O=C(Cn1nnc(-c2ccncc2)n1)Nc1ccc(Cl)cc1 | -3.1 | -0.7 | -2.9 | 1.1 | . | -0.8
O=C(CNc1ccccc1)N/N=C/c1ccc([N+](=O)[O-])cc1 | -1.2 | -0.2 | -4.2 | 3.7 | 1.2 | 1.6*
Cc1ccc(C(=O)NNc2c3ccccc3nc3ccccc23)cc1 | -0.3 | -0.7 | -4.0 | 1.1 | -0.4 | -0.7
CC(C)c1ccc(C(O)Cc2nc3ccccc3n2C)cc1 (stereo unspecified) | -1.0 | 0.0 | -0.6 | -4.5 | 4.6* | -1.5
Clc1cccc(-c2ccc(-c3nc4ccccn4c3NCc3ccccc3)cc2)c1 | 1.7 | 0.9 | -2.8 | 7.0 | 0.1 | 1.8*
c1ccc(-c2ccc(-c3nc(-c4cccnc4)no3)cc2)cc1 | 2.0 | 3.8* | 3.8 | 6.6 | 1.5 | -0.2
CC1=C(C(=O)Nc2ccc(C)cc2C)C(c2ccc(Cl)cc2)n2nc(C(=O)OC(C)C)nc2N1 (stereo unspecified) | -1.7 | -0.4 | 1.4 | -0.2 | 4.4* | -0.9
Cc1nc2c(-c3ccc(Cl)cc3)cnn2c2c1CCC2 | 3.1 | -0.1 | 4.3 | 3.4 | -0.2 | 2.1*
Cc1ccc(/C=C2\CCC(C3CCCC3)C2=O)cc1 (stereo unspecified) | -1.7 | -0.3 | -8.2 | 7.8 | 4.5* | 0.9*
COC(=O)c1ccc(CSc2nc3c(c(=O)[nH]2)CCC3)cc1 | -0.3 | 3.7* | 3.2 | 0.7 | . | -1.6
Cc1ccsc1/C=N/NC(=O)CNC(=O)c1ccccc1 | -0.3 | 0.0 | -5.5 | 2.1 | -0.1 | -0.5
